# Results reported in PubChem BioAssay AID1117291 (Broad Institute, 2014).
# Results with a measured potency or affinity are listed apart. Records with an inconclusive call do not appear. Calls of active or inactive are those of the source.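 Rule for the calls: active = compound whose fitted half-maximal potency lies at or below double its highest tested dose in every test; inconclusive = tests disagree, or a flat partial loss, or a poor fit; inactive = every test inactive.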
# Experiment: hepatoma cell viability loss – CellTiter-Glo luminescence, dry powder, set 20, cytotoxicity control, dose response (AID 1117291)
# Settings: HepG2 viability, CellTiter-Glo ATP luminescence, 72 h; series mostly up to 26 µM
row,SMILES,outcome
1,COc1ccc(C(=O)Nc2ccccc2N2CCCCC2)cc1S(=O)(=O)O,inactive
2,O=[N+]([O-])c1ccc(S(=O)(=O)Nc2cc(C(F)(F)F)ccc2N2CCCCC2)c([N+](=O)[O-])c1,inactive
3,O=S(=O)(O)c1ccc(N2N=C(c3ccccc3)CC2c2ccccc2)cc1 (configuration not stated),inactive
4,Cc1ccc(NC(=O)NC2(C(=O)N3CCOCC3)CCCCC2)cc1,inactive
5,O=C(Nc1cc(C(F)(F)F)ccc1N1CCCCC1)c1ccc(S(=O)(=O)O)cc1,inactive
6,COc1ccc(C(=O)Nc2cc(C(F)(F)F)ccc2N2CCCCC2)cc1S(=O)(=O)O,inactive
7,COc1ccc(C(=O)Nc2cc(F)ccc2N2CCCCC2)cc1S(=O)(=O)O,inactive
8,CC(=O)N1CCN(C(=O)C2(NC(=O)Nc3ccccc3C(F)(F)F)CCCCC2)CC1,inactive
9,COc1ccc(C(=O)Nc2cc(C(F)(F)F)ccc2N2CCOCC2)cc1S(=O)(=O)O,inactive
10,Cn1cnc(S(=O)(=O)Nc2cc(C(F)(F)F)ccc2N2CCCCC2)c1,inactive
11,O=S(=O)(Nc1cc(C(F)(F)F)ccc1N1CCCCC1)c1ccc(Br)cc1,inactive
12,CC(=O)N1CCN(C(=O)[C@@H]2CCN2C(=O)Nc2ccc(C)cc2)CC1,inactive
13,CC(=O)N1CCN(C(=O)C2(NC(=O)NCCc3ccccc3)CCCCC2)CC1,inactive
14,CC(=O)N1CCN(C(=O)C2(NC(=O)Nc3ccc(C(F)(F)F)cc3)CCCC2)CC1,inactive
15,CC(=O)N1CCN(C(=O)C(C)(C)NC(=O)Nc2ccc(C)cc2)CC1,inactive
16,CC(=O)N1CCN(C(=O)C2(NC(=O)Nc3ccc(F)cc3)CCCC2)CC1,inactive
17,CC(=O)N1CCN(C(=O)C2(NC(=O)Nc3ccc(C(F)(F)F)cc3)CCCCC2)CC1,inactive
18,COc1ccc(C(=O)O)cc1S(=O)(=O)Nc1cc(C(F)(F)F)ccc1N1CCOCC1,inactive
19,CC(=O)N1CCN(C(=O)C2(NC(=O)Nc3cccc(C(F)(F)F)c3)CCCCC2)CC1,inactive
20,CC(=O)N1CCN(C(=O)C2(NC(=O)Nc3ccc(F)cc3)CCCCC2)CC1,inactive
21,CC(=O)N1CCN(C(=O)C2(NC(=O)Nc3ccc(C)cc3)CC2)CC1,inactive
22,CC(=O)N1CCN(C(=O)CNC(=O)Nc2ccc(C)cc2)CC1,inactive
